This is a sample that favours compounds with a hit; in the whole collection about 3.5% have one here.
Bead autofluor = flagged as autofluorescent in microsphere protease counterscreen; compound autofluorescence counterscreen, microsphere flow cytometry; hits give high values; fluorescence intensity (concentration not given with the values); 360,000 tested, 3.1% active; AID 624483; in the data active = fluorescence intensity above about 16000; inconclusive = no clear call, values can overlap the other calls
BoNT-A LC inh2 = BoNT/A light chain protease inhibitors, primary screen, biochemical, flow cytometry, MLPCN library | Botulinum neurotoxin type A light chain protease (Clostridium botulinum A str. ATCC 3502) | multiplex microsphere protease substrate cleavage | 360,000 tested, 0.17% active | inhibition, % at 10 µM
Anthrax LF inh2 = Bacillus anthracis LF protease inhibitors, primary screen, biochemical, multiplex microsphere, MLPCN library | Lethal factor (Bacillus anthracis), P15917 | 360,000 tested, 0.12% active | inhibition, % at 10 µM | multiplex microsphere protease cleavage assay | AID 588501, 2011
Target sequence (P15917 whole entry, looked up): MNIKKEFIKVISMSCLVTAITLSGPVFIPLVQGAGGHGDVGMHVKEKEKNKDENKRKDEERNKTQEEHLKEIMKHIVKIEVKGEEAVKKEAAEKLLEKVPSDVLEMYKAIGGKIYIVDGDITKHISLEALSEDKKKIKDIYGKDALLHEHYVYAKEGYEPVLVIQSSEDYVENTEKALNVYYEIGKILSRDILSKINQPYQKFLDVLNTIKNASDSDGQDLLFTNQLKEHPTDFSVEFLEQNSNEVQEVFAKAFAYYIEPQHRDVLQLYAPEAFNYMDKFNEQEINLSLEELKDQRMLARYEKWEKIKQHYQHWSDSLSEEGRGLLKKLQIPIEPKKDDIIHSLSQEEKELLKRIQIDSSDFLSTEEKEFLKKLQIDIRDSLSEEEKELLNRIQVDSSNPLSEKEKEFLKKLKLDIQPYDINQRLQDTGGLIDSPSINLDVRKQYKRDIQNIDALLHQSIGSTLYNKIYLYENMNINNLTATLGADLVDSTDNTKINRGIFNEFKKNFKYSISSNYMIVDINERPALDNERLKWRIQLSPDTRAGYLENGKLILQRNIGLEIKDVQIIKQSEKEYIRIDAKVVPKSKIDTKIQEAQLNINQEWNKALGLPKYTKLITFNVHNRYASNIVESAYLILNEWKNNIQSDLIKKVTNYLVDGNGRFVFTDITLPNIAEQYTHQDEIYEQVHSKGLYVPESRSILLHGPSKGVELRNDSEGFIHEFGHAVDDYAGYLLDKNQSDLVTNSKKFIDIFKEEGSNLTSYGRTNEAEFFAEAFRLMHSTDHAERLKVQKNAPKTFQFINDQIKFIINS
BoNT F protease = BoNT/F light chain protease inhibitors, primary screen, biochemical, flow cytometry, MLPCN library; 360,000 tested, 0.22% active; Botulinum neurotoxin type F light chain protease (Clostridium botulinum); inhibition, % at 10 µM; Multiplex microsphere protease cleavage assay; in the data active = inhibition above about 35%, passing the limit was not always enough; inconclusive = no clear call, values can overlap the other calls
Numbers stand for hits; i = inactive; ? = inconclusive. Cut-off read from the data, not from the text of the source, unless noted: active = inhibition above about 30%; inconclusive = no clear call, values can overlap the other calls; inactive = below that.

SMILES	Bead autofluor	BoNT-A LC inh2	Anthrax LF inh2	BoNT F protease
COc1ccccc1NC(=O)/C(=C\c1cccnc1)NC(=O)c1ccc(C)cc1	i	i	i	i
CCC1CCC(c2nnc(-c3ccc([N+](=O)[O-])cc3)o2)CC1 (centres undefined)	i	i	i	i
Cc1nn2c(NCCOCCO)c3c(nc2c1-c1ccccc1)CCCC3	i	i	i	i
O=C(OCC(=O)N1CCN(C(=O)c2ccco2)CC1)c1cc(-c2cccc(Br)c2)nc2ccccc12	24517	i	i	i
CCC(C(=O)NC1CCCC1)N(Cc1ccco1)C(=O)Cn1nnc(-c2ccc(C)cc2)n1 (centres undefined)	19503	i	i	i
NS(=O)(=O)c1ccc(Nc2nc(-c3ccc(O)cc3)cs2)cc1	21481	i	i	i
O=C(CSc1ccc2nnc(-c3cccnc3)n2n1)Nc1ccc(F)cc1F	i	i	i	i
CC(Cc1ccccc1)NC(=O)C1(c2ccccc2)CCOCC1 (centres undefined)	22824	?	i	i
N#CCCN(Cc1cccnc1)C(=S)NC(=O)c1ccccc1	i	i	i	i
CC(Nc1nc(N2CCCCC2)nc2ccccc12)c1ccccc1 (centres undefined)	21408	?	i	i
C=CCn1c(SCC(=O)Nc2ccc3c(c2)OCO3)nnc1-c1cc(Br)ccc1O	24540	i	i	i
Cc1cc(/C=C2\Sc3ccccc3N2C)cc(C)[n+]1CC1CCCO1 (centres undefined)	i	42.5	i	i
COc1ccc(N2C(=O)CSC23CCCCC3)cc1	21829	i	i	i
NC(N)=NCCCS(=O)(=O)Nc1ccc(Nc2c3ccccc3nc3cc([N+](=O)[O-])ccc23)cc1	i	i	i	i
CCOC(=O)N1CCC(n2c(SCC(=O)NCc3ccco3)nc3ccsc3c2=O)CC1	23599	i	i	i
N#Cc1ccccc1Cn1cc(C(=O)C2CC2)c2ccccc21	i	i	i	i
O=S(=O)(c1cccc(S(=O)(=O)N2CCCC2)c1)c1cccc(S(=O)(=O)N2CCCC2)c1	21252	?	i	i
COC(=O)c1ccc2c(=O)n(Cc3ccco3)c(SCC(=O)Nc3ccc(C)c(Cl)c3)nc2c1	23373	i	i	i
COc1ccc(NC(=O)c2cc(C3CCCCN3S(=O)(=O)c3c(C)noc3C)on2)c(C)c1 (centres undefined)	i	i	i	i
CC(C)C(=O)Nc1ccc2oc(-c3cc(F)c(F)cc3Cl)nc2c1	24150	i	i	i
c1ccc(-c2nnc3n2CCCC3)cc1	22320	i	i	i
COc1ccc(CONS(=O)(=O)c2ccc(NC(C)=O)cc2)cc1Cl	20406	i	i	i
CCOc1cccc(N2C(=O)CC(N3CCN(c4ccc(S(=O)(=O)CC)cc4)CC3)C2=O)c1 (centres undefined)	22715	i	i	i
CC(C)Oc1cccc(C2NC(=O)c3ccccc3O2)c1 (centres undefined)	i	i	i	?
N#Cc1nc(Cc2cccc3ccccc23)oc1NCCN1CCCCC1	i	i	i	i
SMILES	Bead autofluor	BoNT-A LC inh2	Anthrax LF inh2	BoNT F protease
O=S1(=O)C=C[C@H](COCc2ccccc2)N1	i	i	i	i
N#Cc1cc(Sc2ccccn2)c([N+](=O)[O-])cc1C#N	i	i	i	i
O=S(=O)(N1CCOCC1)N1CCCN(S(=O)(=O)N2CCOCC2)CC1	i	i	i	i
CC(=O)Nc1ccc(C(=O)O)cc1	i	i	i	i
CCCC1CCC(c2nc(-c3cccnc3)no2)CC1 (centres undefined)	19821	?	i	i
CCC(=O)N1N=C(c2ccccc2)CC1c1ccc([N+](=O)[O-])cc1 (centres undefined)	i	i	i	i
COc1nnc(-c2ccc(N3CCCCC3)c(NC(C)=O)c2)c2ccccc12	19145	?	i	i
COCCNc1nc(Nc2ccc(C#N)cc2)c2sccc2n1	i	i	i	i
CCCCN(C)CCNC(=O)c1c[nH]c2ccc(S(=O)(=O)N(CC)CC)cc2c1=O	20963	i	i	i
O=C(CN1C(=O)COc2ccccc21)NCc1ccc(C(=O)O)cc1	22844	i	i	i
Cc1cc(C)n(-c2nnc(C)n2/N=C/c2ccccc2F)n1	22946	i	i	i
COc1ccc(C2C(=O)N(C3CCCCC3)CC(=O)N2Cc2ccco2)cc1 (centres undefined)	20572	?	i	i
COC(=O)N(c1ccccc1)P1(=S)OCCO1	i	i	i	i
O=C(NCc1cccnc1)Nc1cccc(Cl)c1	i	i	i	i
O=C(O)c1ccc2c(c1)C(=O)N(c1ccc([N+](=O)[O-])cn1)C2=O	i	i	i	i
CCN(CC)S(=O)(=O)c1cccc(-c2nnc(SCC(=O)NC3CCCCCC3)n2N)c1	22076	i	i	i
COc1cc(NC(=O)c2cc(S(=O)(=O)N3CCCCC3)c[nH]2)cc(OC)c1	i	i	i	i
CN1CCN(NC(=O)c2cc([N+](=O)[O-])cc([N+](=O)[O-])c2)CC1	18837	i	i	i
CCCCN(C=O)c1c(CC)nc2ccc(C(=O)N(C)Cc3ccco3)cn12	i	i	i	i
Cc1ccc(C(=O)Nc2cnc3ccccn3c2=O)cc1	24404	i	i	i
Cc1ccccc1-c1nnn(CC(=O)NCc2ccc3c(c2)OCO3)n1	21659	i	i	i
CC(CSC(=O)c1ccccc1)C(=O)N1c2ccccc2CC1C(=O)O (centres undefined)	i	i	i	i
CCOC(=O)N1CCC(NS(=O)(=O)c2ccc3c(c2)oc(=O)n3C)CC1	16773	i	i	i
COc1nnc(-c2ccc(N3CCCCC3)c(NC(=O)C3CCCCC3)c2)c2ccccc12	i	i	i	i
COc1ccc(C2C(=O)N(C3CCCCC3)CC(=O)N2C2CCCC2)cc1 (centres undefined)	i	i	i	i
SMILES	Bead autofluor	BoNT-A LC inh2	Anthrax LF inh2	BoNT F protease
COc1ccc(-c2nc(C#N)c(NCc3ccccc3Cl)o2)cc1	20055	?	i	i
CNc1c(NS(=O)(=O)c2cc(Cl)ccc2OC)c(=O)oc2ccccc12	i	i	i	i
CCOc1ccc(/C=C/c2[nH]c(=O)[nH]c(=O)c2[N+](=O)[O-])cc1	i	i	i	i
O=C(Nc1cc(S(=O)(=O)N2CCCCC2)ccc1N1CCCCC1)C1CC1	i	i	i	i
CC(C)(C)c1ccc(C(CC(=O)O)NC(=O)C23CC4CC(CC(C4)C2)C3)cc1 (centres undefined)	i	i	i	i
CCN(CC)c1ccc(N=Cc2ccc(N(CC)CC)cc2O)cc1	22151	?	i	i
Cn1c(CSCc2ccc(Cl)c(Cl)c2)nnc1SCC(=O)Nc1nccs1	i	i	i	?
CCOc1ccc(CCNC(=O)COC(=O)c2nccnc2N)cc1OCC	i	i	i	i
COc1cnc(-c2ccccn2)nc1Oc1ccc(Cl)cc1	16340	i	i	i
C=CCn1c(SCC(=O)Nc2ccc3c(c2)OCO3)nnc1-c1ccccc1	i	i	i	i
Cc1ccc(CN2CCSc3ccc(C(=O)N4CCN(c5ncccn5)CC4)cc32)cc1	22029	i	i	i
CC1(C)Cc2c(sc3nc[nH]c(=O)c23)CO1	i	i	i	i
COc1ccccc1C(=O)Nc1ccnn1C1CCN(Cc2cnn(C)c2C)CC1	i	i	i	i
C=CCn1c(SCc2nc3ccccc3[nH]2)nnc1-c1cccc(OC)c1	22532	i	i	i
Cc1cc(C)cc(C(=O)NCC(=O)OCC(=O)Nc2cccnc2Cl)c1	i	i	i	i

High-throughput results as filed in PubChem BioAssay.
